PubChem BioAssay (EPA / NIEHS)
Results filed as inconclusive are left out. The source made the active and inactive calls. The calls were made as follows: active = hit-call score of the fitted dose curve at least 0.9, where 1 is the maximum; inconclusive = response in the unintended direction; inactive = score below 0.9.

Experiment: ACEA_ER_80hr: ACEA Biosciences xCELLigence Real-Time Cell Analysis on Estrogen Receptor Agonism for Proliferation (AID 2282667)
Conditions: T47D proliferation, impedance (xCELLigence), 80 h
In short: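 T47D human breast cells were seeded on electrode plates, monitored overnight, then exposed continuously to compounds in eight-point 1:4 dilutions from 100 uM (max 0.5% DMSO). Impedance-based growth was read at 80 h, fitted upward relative to DMSO.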
In the case of `CC1=CCC(C(C)C)=CC1`, the outcome is reported as “inactive”.
With `CCCCCCOc1ccc(O)cc1` the outcome was “inactive”.
In the case of `Cc1ccccc1S`, the outcome is reported as “inactive”.
In the case of `CC(C)(C)c1cccc(O)c1`, the outcome is reported as “inactive”.
In the case of `CCCCOCCOCCOCCO`, the outcome is reported as “inactive”.
With `CCCCCC1C(=O)CCC1CC(=O)OC` (configuration not stated) the AC50 was 50000 nM (active).
In the case of `COC(=O)C(C)Oc1ccc(Oc2ncc(C(F)(F)F)cc2Cl)cc1` (configuration not stated), the outcome is reported as “inactive”.
In the case of `C=C(C)CCCC(C)CCO` (configuration not stated), the outcome is reported as “inactive”.
For `CN(C)c1ccc(C=O)cc1`, the outcome was “inactive”.
In the case of `CN(C)CCC=C1c2ccccc2CCc2ccccc21`, the AC50 is reported as 124 nM (active).
In the case of `O=S1(=O)CC=CC1`, the outcome is reported as “inactive”.
For `CCCCN(CCCC)CCCCCCN(CCCC)CCCC`, the outcome was “inactive”.
With `CCOC(=O)C=Cc1ccccc1` the outcome was “inactive”.
For `CC(=O)c1cccnc1`, the outcome was “inactive”.
In the case of `C=CCOCC(O)CO` (configuration not stated), the AC50 is reported as 28.5 nM (active).
With `CC(C)N1C(=O)c2ccccc2C1=O` the outcome was “inactive”.
With `COc1ccc(OC)cc1` the outcome was “inactive”.
With `CC(=O)CCc1ccc(O)cc1` the outcome was “inactive”.
In the case of `N=C1N=C(N)c2ccccc21`, the outcome is reported as “inactive”.
For `[Na+]`, the outcome was “inactive”.
With `CCC(C)COC(=O)CC(C)C` (configuration not stated) the outcome was “inactive”.
With `Brc1cc(Br)cc(Br)c1` the outcome was “inactive”.
For `C=C(F)C(=O)OC(C(F)(F)F)C(F)(F)F`, the outcome was “inactive”.
With `CC1(C)CC(N)CC(C)(CN)C1` (configuration not stated) the outcome was “inactive”.
With `c1ccc(-c2nn[nH]n2)cc1` the AC50 was 26.1 nM (active).
With `c1ccc2scnc2c1` the outcome was “inactive”.
With `CCCCCCCCCCCCS` the outcome was “inactive”.
With `O=S(=O)(O)C(F)(F)C(F)(F)OC(F)(F)C(F)(F)F` the outcome was “inactive”.
For `CC(C)OB(OC(C)C)OC(C)C`, the outcome was “inactive”.
In the case of `C=CCOC(=O)/C=C\C(=O)OCC=C`, the outcome is reported as “inactive”.
For `N#CCCCC(C#N)CCC#N` (configuration not stated), the outcome was “inactive”.
For `CCCC[N+](C)(CCCC)CCCC`, the outcome was “inactive”.
